# Measurements taken from article PMC4336329 (PLoS ONE, 2015).
# Screen size: about 310,000 compounds; about 14,000 (4.5%) showed an effect of 50% or more. Effects have a minus sign here. This is one part of a sample in which strong results are shown more often than they occur.
# Biological target: human ether-à-go-go-related gene (hERG) potassium channel (human, UniProt Q12809)
# Assay: primary screen, population patch clamp on CHO cells stably expressing hERG; higher = less effect of the substance
# 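Note: peak tail current of the secondary pulse compared with the same well before compound.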
# Sequence of human ether-à-go-go-related gene (hERG) potassium channel (Q12809 whole entry, looked up): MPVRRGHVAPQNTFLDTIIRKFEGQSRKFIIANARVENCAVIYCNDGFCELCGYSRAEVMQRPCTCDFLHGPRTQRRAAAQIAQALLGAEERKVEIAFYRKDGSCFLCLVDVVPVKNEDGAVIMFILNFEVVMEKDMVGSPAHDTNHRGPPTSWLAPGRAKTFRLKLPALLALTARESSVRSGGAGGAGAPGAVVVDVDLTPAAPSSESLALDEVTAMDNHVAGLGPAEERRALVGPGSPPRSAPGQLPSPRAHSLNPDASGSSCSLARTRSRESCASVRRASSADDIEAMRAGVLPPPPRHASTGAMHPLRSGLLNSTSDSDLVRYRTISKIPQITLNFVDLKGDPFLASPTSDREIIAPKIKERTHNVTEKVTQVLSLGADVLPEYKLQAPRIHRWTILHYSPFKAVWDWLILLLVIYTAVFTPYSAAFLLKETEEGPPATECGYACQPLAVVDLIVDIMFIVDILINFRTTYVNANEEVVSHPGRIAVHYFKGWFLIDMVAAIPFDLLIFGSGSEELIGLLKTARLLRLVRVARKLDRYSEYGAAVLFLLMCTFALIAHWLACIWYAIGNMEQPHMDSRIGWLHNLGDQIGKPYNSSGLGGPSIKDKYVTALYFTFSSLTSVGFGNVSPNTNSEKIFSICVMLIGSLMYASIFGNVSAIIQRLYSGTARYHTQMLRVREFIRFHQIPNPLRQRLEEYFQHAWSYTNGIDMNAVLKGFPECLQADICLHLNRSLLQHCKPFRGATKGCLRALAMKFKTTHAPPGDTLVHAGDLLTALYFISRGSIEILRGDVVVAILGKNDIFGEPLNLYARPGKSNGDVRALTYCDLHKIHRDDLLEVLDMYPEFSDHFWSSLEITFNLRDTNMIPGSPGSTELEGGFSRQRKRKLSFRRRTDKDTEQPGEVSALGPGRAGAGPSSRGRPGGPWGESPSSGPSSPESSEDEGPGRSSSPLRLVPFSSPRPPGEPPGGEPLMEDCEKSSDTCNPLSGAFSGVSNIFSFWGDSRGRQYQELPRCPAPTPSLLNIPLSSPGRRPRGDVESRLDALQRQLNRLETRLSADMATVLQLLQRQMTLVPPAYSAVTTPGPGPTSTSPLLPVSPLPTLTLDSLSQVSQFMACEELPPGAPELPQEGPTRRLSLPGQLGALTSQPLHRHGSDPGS
row,SMILES,"hERG current change (%, negative = inhibition) at 10uM [%]"
1,COc1ccc(C(O)c2coc3ccc(O)c(CN(C)C)c23)cc1 (stereo not shown),-47.9
2,COCCn1nnnc1CN(CCc1ccc(OC)c(OC)c1)Cc1cc2ccc(C)cc2[nH]c1=O,-42.8
3,CCOC(=O)c1cnc(SCC(=O)Nc2ccccc2C(=O)OC)nc1N,-13.1
4,CC(C)c1ccc(S(=O)(=O)N(C)C2(C)CCS(=O)(=O)C2)cc1 (stereo not shown),-46.9
5,O=C(Nc1ccccc1)OC1C2CCC1C(N1CCCCC1)CC2 (stereo not shown),-37.5
6,COC(=O)c1cc(Br)c(=O)n(-c2nccs2)c1,-5.98
7,Cc1ccc(NCc2nnc(SCC(=O)N(Cc3ccccc3)C(C)(C)C)o2)c(C)c1,-9.53
8,COc1cc(NC(=O)c2ccccc2C)c(OC)cc1NC(=O)CN1CCOCC1,-7.78
9,Cc1ccc(N2CC(C(=O)N3CCCCCC3)CC2=O)cc1 (stereo not shown),11.5
10,Fc1ccccc1C1c2[nH]c3ccccc3c2CCN1Cc1ccoc1 (stereo not shown),-51.7
11,Cc1ccc2nc(N(CCCN(C)C)C(=O)c3ccc(S(=O)(=O)N4CCc5ccccc5C4)cc3)sc2c1.Cl,-25.3
12,Cc1cccc(NC(=O)N2CCC(n3nnc4cc(C)ccc43)CC2)c1,-62.9
13,Fc1ccc(Cn2nnnc2C(c2cccs2)N2CCN(C3CCCCC3)CC2)cc1 (stereo not shown),-66.4
14,COC(=O)c1c(NC(=O)CCS(=O)(=O)c2ccccc2)sc2c1CCN(C)C2.Cl,-48
15,O=C(NCCc1cn2ccccc2n1)c1ccc(Br)o1,-28.9
16,Cc1cccc(NC(=S)N2CCC(N(C)CC3CCCO3)CC2)c1 (stereo not shown),-32.3
17,CCc1ccccc1NC(=S)N(CCN1CCCCCC1)Cc1ccco1,-46.8
18,O=C(CNC(=S)N(Cc1ccccc1F)C1CCCCC1)NCCN1CCOCC1,43.3
19,Cc1ccc(-c2[nH]ncc2CNCCc2cnn(-c3ccccc3)c2)cc1C,-66.4
20,Cc1nn(-c2ccccc2)c(N2CCCC2)c1C=O,2.49
21,COc1ccc(N(Cc2ccccc2)S(=O)(=O)c2cc(C(=O)O)ccc2Cl)cc1,5.3
22,Cc1ccc(OCC(=O)Nc2ccc(CN3CCCCC3)cc2)c(C)c1,-69.4

row,SMILES,"hERG current change (%, negative = inhibition) at 10uM [%]"
1,CC12CCC(=O)N1C(C(=O)NCc1ccc(Cl)cc1Cl)CS2 (stereo not shown),-0.564
2,CCCCCCNC(=O)CCNS(=O)(=O)c1ccc(C)cc1,-12.8
3,C#Cc1cccc(-n2nnc(C(C)=O)c2C)c1,15.5
4,Cc1ccc(Nc2cc(C)nc3c(C)cccc23)cc1,-53.3
5,COc1ccccc1NC(=O)/C(C#N)=C/c1ccc(OCCN2CCOCC2)c(OC)c1,-6.48
6,CN(C(=O)COC(=O)c1cn(-c2ccccc2)nc1-c1ccccc1)C1CCS(=O)(=O)C1 (stereo not shown),-16.6
7,COC(=O)c1ccccc1Oc1nc(Cl)cc(OC)n1,-12.1
8,CN(Cc1cn[nH]c1-c1ccc2c(c1)OCO2)C1CCOCC1,12.7
9,c1ccc(C2=Nc3cccnc3C(c3ccccc3)=NN2)cc1,15.9
10,CC1(C)NC(=O)N(CC(=O)N2CCN(c3cccc(Cl)c3)CC2)C1=O,-6.67
11,CC(=O)N1Cc2ccccc2CC1C(=O)O (stereo not shown),-7.43
12,COc1ccc(CCN(C)C(=O)c2cc(-c3ccc(C)cc3)nc3ccccc23)cc1OC,-26.7
13,CCn1c(SCC(=O)Nc2ccccc2C)nnc1-c1ccccc1O,1.99
14,COCCN(C(=O)CCC(=O)Nc1nccs1)C(C(=O)NC(C)(C)C)c1ccc(F)cc1 (stereo not shown),-1.98
15,COc1ncnc(-c2ccccc2)c1-c1ccccc1,1.86
16,Cn1c(SCC(=O)c2ccccc2)nnc1-c1cnccn1,6.47
17,COc1ccccc1-c1coc2cc(O)cc(O)c2c1=O,9.89
18,CCCNC(=O)NC(=O)CSc1ncc(C(F)(F)F)cc1Cl,12.6
19,COCCCNC(=O)CCn1nc(-c2ccc(Cl)cc2)ccc1=O,-27.9
20,CCN1CCN(c2ccc(NC(=O)COc3ccccc3Cl)cc2)CC1,-40.7
21,CC1(c2ccccc2)NC(=O)N(CC(=O)Nc2ccccc2C(=O)NC2CC2)C1=O (stereo not shown),-22.5
22,CCCCCNCc1ccc(Br)cc1.Cl,-33.3

row,SMILES,"hERG current change (%, negative = inhibition) at 10uM [%]"
1,CN1CCN(CCC(=O)Nc2cccc(F)c2)CC1,-1.22
2,CC(C)C(NC(=O)c1ccco1)C(=O)NCC(c1ccco1)N1CCCCC1 (stereo not shown),20
3,CCN1CCN(c2ccc(S(=O)(=O)N3CCCCC3)cc2NC(=O)c2sccc2C)CC1,-71.4
4,COc1cccc(CN2CCN(C3CCN(c4cccc(C)c4C)CC3)CC2CCO)c1 (stereo not shown),-66.2
5,FC(F)(F)c1nnc2c(Sc3ccc(Cl)cc3)nc3ccccc3n12,13.5
6,CCCCCCCN=CC1=C(O)CC(c2ccccc2)CC1=O (stereo not shown),-6.52
7,Cc1cc(=O)[nH]c(SCC(=O)Nc2ccc(C(=O)O)cc2)n1,5.37
8,CC(C)(C)C(=O)Cn1ncc(N2CCOCC2)c(Br)c1=O,-0.203
9,Cl.ClCCN1CCN(c2ccnc3cc(Cl)ccc23)CC1,-20.8
10,COc1ccccc1CCNC(=O)C(C)n1nc(C)c2c(C)n(-c3ccccc3)nc2c1=O (stereo not shown),-12.3
11,O=C(c1ccco1)N1CCN(C(=O)c2cc(-c3ccccc3F)no2)CC1,-15.8
12,Cc1ccc(CNC(=O)c2ccc(CS(=O)Cc3cccc(Cl)c3)o2)cc1 (stereo not shown),-21.5
13,O=C(CSc1nn(-c2ccccc2)c(=S)s1)Nn1cnnc1,14.8
14,Cn1c(-c2ccc(F)cc2)cnc1NCc1ccc(C#N)cc1,-73.7
15,COc1ccccc1CNC(=O)CN(c1ccc(C)cc1)S(=O)(=O)c1c(C)nn(C)c1C,-24.1
16,O=C(CCCn1ncn2c(cc3occc32)c1=O)N1CCc2ccccc2C1,-63
17,COc1ccc(CCNCc2c(OC)ccc3ccccc23)cc1OC.Cl,-44.6
18,COc1ccc(-c2nnc(OCc3nc4ccccc4n3C)c3ccccc23)cc1,-40.2
19,Cc1ccc(Cn2nnnc2CN2CCC(n3nnc4cc(C(F)(F)F)ccc43)CC2)cc1,2.84
20,CN(C(=O)c1ccc(Cl)c([N+](=O)[O-])c1)C1(C)CCS(=O)(=O)C1 (stereo not shown),-10.9
21,CCN(CC)c1ccc(/C=C2/C(=O)ON=C2C)cc1,-20.9
22,COc1ccc(CNC(=O)C2CC(=O)N(C3CCCC3)C2)cc1 (stereo not shown),-8.14

row,SMILES,"hERG current change (%, negative = inhibition) at 10uM [%]"
1,CC#CC[N+](C)(C)CCCCCCCC.[Br-],-40.1
2,CC1CCC2C(=O)N(c3ccc(NC4CCCCC4)c([N+](=O)[O-])c3)C(=O)C2C1 (stereo not shown),1.71
3,COc1ccc2c(-c3ccccc3)cc(N3CCOCC3)nc2c1.O=C(O)C(=O)O,3.22
4,Cc1cccc(NC(=O)CN2C(=O)N/C(=C\c3ccc(N4CCOCC4)cc3)C2=O)c1,9.92
5,COc1cc(NS(=O)(=O)c2ccc(NC(=O)C34CC5CC(CC(C5)C3)C4)cc2)ncn1,-4.59
6,CN=C1S/C(=C/c2cn(CC(=O)OC)c3ccccc23)C(=O)N1C,11.1
7,CC1Cn2c(nc(=O)c3c2NCN(CCc2ccccc2)C3)S1 (stereo not shown),13.5
8,CCN1CCc2c(sc(NC(=O)COc3ccccc3)c2C(=O)OC)C1.Cl,-62.6
9,Cc1ccc(C(=O)N2CCc3ccccc32)cc1NC(=O)c1ccco1,-68.1
10,CCN1CCN(C(c2ccc(F)cc2)c2nnnn2Cc2cccs2)CC1 (stereo not shown),-59.4
11,COC(CNC(=O)CCc1c(C)nc2c(-c3ccc(F)cc3)c(C)nn2c1C)OC,-21.8
12,Cc1nonc1OC(C)CNCCNc1ccc([N+](=O)[O-])cc1.Cl (stereo not shown),-55.2
13,CN1CCN(C(=O)/C(=C\c2cccs2)NC(=O)c2ccccc2)CC1,-75.3
14,O=C(NC1CCCCC1)C1CCN(c2nccs2)CC1,4.43
15,COc1ccc(C(=O)C2CCCN(Cc3ccc(C)s3)C2)c(OC)c1 (stereo not shown),-53.7
16,CCCCn1c(=O)c(C(=O)Nc2ccccc2S(N)(=O)=O)c(O)c2ccccc21,-12.3
17,O=C1NC(=O)N(c2cccc(Cl)c2)C(=O)/C1=C\c1ccc(Sc2nc3ccccc3[nH]2)o1,13.9
18,CCOC(=O)c1ccc(NC(=S)N(CCCN(CC)CC)Cc2ccco2)cc1,-76.7
19,Cc1ccccc1CNC(=O)C1CCC(=O)N(Cc2cccc(F)c2)C1 (stereo not shown),-8.38
